Source: PubChem BioAssay (Tox21)
Records with an inconclusive call do not appear. Active and inactive are the calls of the source. Calls follow the shape of the dose curve; as a rule, active = well fitted curve in the direction sought with a large enough effect in the repeat runs; inconclusive = weak or mixed curves; inactive = no such curve, though single readings can be large; an effect the other way counts as inactive or inconclusive.

Columns and labels:
[1] = A CellTox Green Cytotoxicity Assay to monitor cytotoxicity in HEK293 cells - 40 hour (AID 1224871); settings: CellTox Green fluorescence; series mostly up to 76.8 µM; also: nearly all actives have a fitted effect of over 45% in size
How it was run: (§1)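 Real-time, in one plate: 600 HEK293 cells/well with dead-cell DNA dye, pinned compound after 5 h, 37 C incubation over 40 h; viable cells give no appreciable fluorescence.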

[2] = qHTS RealTime-Glo MT Cell Viability Assay in HEK293 cells - 16 hour (AID 1224872); settings: RealTime-Glo luminescence; series mostly up to 76.8 µM; also: top concentration of the series differs between compounds; nearly all actives have a fitted effect of over 50% in size
How it was run: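 Viability tracked continuously by luminescence as live cells reduce a prosubstrate for NanoLuc; HEK293 cells preincubated 5 h, compound-treated at 37 C, and read at 0, 8, 16, 24, 32 and 40 h.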

[3] = qHTS RealTime-Glo MT Cell Viability Assay in HepG2 cells - 8 hour (AID 1224873); settings: RealTime-Glo luminescence; series mostly up to 76.8 µM; also: nearly all actives have a fitted effect of over 55% in size
How it was run: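 HepG2 cells (600/well) mixed with RealTime-Glo MT reagent, settled 5 h at 37 C/5% CO2 before compound addition. Nonlytic NanoLuc luminescence from viable-cell prosubstrate reduction read repeatedly during 40 h treatment at 37 C.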

[4] = qHTS RealTime-Glo MT Cell Viability Assay in HEK293 cells - 40 hour (AID 1224874); settings: RealTime-Glo luminescence; max response: hits give low values; also: nearly all actives have a fitted effect of over 50% in size
How it was run: (§2)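 Kinetic, non-lysing viability readout. Seed HEK293 (600/well) with reagent, incubate 5 h at 37 C/5% CO2, pin 23 nL compound in DMSO, incubate at 37 C, read luminescence at 0, 8, 16, 24, 32, 40 h.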

[5] = A CellTox Green Cytotoxicity Assay to monitor cytotoxicity in HEK293 cells - 24 hour (AID 1224875); settings: CellTox Green fluorescence; series mostly up to 76.8 µM; also: nearly all actives have a fitted effect of over 45% in size
How it was run: as §1

[6] = A CellTox Green Cytotoxicity Assay to monitor cytotoxicity in HepG2 cells - 16 hour (AID 1224876); settings: CellTox Green fluorescence; series mostly up to 76.8 µM; also: nearly all actives have a fitted effect of over 45% in size
How it was run: (§3)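 Cytotoxicity was tracked as dead-cell DNA fluorescence in HepG2 cells treated with test compounds at 37 C; each time-point value comes from one kinetic series spanning 0, 8, 16, 24, 32 and 40 h.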

[7] = A CellTox Green Cytotoxicity Assay to monitor cytotoxicity in HepG2 cells - 24 hour (AID 1224878); settings: CellTox Green fluorescence; series mostly up to 76.8 µM; also: nearly all actives have a fitted effect of over 45% in size
How it was run: as §3

[8] = qHTS RealTime-Glo MT Cell Viability Assay in HEK293 cells - 0 hour (AID 1224880); settings: RealTime-Glo luminescence; series mostly up to 76.8 µM
How it was run: as §2

[9] = A CellTox Green Cytotoxicity Assay to monitor cytotoxicity in HepG2 cells - 40 hour (AID 1224879); settings: CellTox Green fluorescence; series mostly up to 76.8 µM; also: nearly all actives have a fitted effect of over 40% in size
How it was run: as §3

[10] = qHTS RealTime-Glo MT Cell Viability Assay in HepG2 cells - 32 hour (AID 1224877); settings: RealTime-Glo luminescence; series mostly up to 76.8 µM; also: nearly all actives have a fitted effect of over 55% in size
How it was run: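 Viability was tracked continuously by NanoLuc luminescence from prosubstrate reduced by living HepG2 cells, at successive time points over 40 h of compound exposure. Cells with reagent were preincubated 5 h at 37 °C before compound addition.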
% is scaled to controls: 0 for no effect and ±100 for the full control effect.

COCCCN1CCC(NC(=O)c2cc(Cl)c(N)c3c2OCC3)CC1
inactive: Potency [1] | Potency [2] | Potency [3] | max response [4] -14% | Potency [5] | Potency [6] | Potency [7] | Potency [8]

CCOc1ccc(N=Nc2ccc(/C=C/c3ccc(N=Nc4ccc(OCC)cc4)cc3S(=O)(=O)O)c(S(=O)(=O)O)c2)cc1
inactive: Potency [1] | Potency [2] | Potency [3] | max response [4] -1.09% | Potency [5] | Potency [7] | Potency [9] | Potency [8]

Cc1ncc(CO)c(C=O)c1O
inactive: Potency [1] | Potency [2] | Potency [3] | max response [4] 0.556% | Potency [5] | Potency [6] | Potency [9] | Potency [8]

CCC(C)(C)CC
inactive: Potency [1] | Potency [2] | Potency [3] | max response [4] -9.85% | Potency [6] | Potency [10] | Potency [7] | Potency [9] | Potency [8]

CC[N+]1(CC)CCC(=C(c2ccccc2)c2ccccc2)C1C (configuration not stated)
inactive: Potency [1] | Potency [2] | Potency [3] | Potency [5] | Potency [6] | Potency [10] | Potency [7] | Potency [9] | Potency [8]

Nc1cc(C(=O)O)c(O)c(S(=O)(=O)O)c1
inactive: Potency [1] | Potency [2] | Potency [3] | Potency [5] | Potency [6] | Potency [10] | Potency [7] | Potency [9] | Potency [8]

c1cc(CCCc2ccncc2)ccn1
inactive: Potency [1] | Potency [2] | Potency [3] | max response [4] -17.4% | Potency [6] | Potency [10] | Potency [7] | Potency [9] | Potency [8]

CC1=CC=C(C(C)C)CC1
inactive: Potency [1] | Potency [2] | Potency [3] | max response [4] 1.32% | Potency [6] | Potency [10] | Potency [7] | Potency [9] | Potency [8]

O=C1C(O)=C(O)C(=O)C(O)=C1O
inactive: Potency [1] | Potency [2] | Potency [3] | Potency [5] | Potency [6] | Potency [10] | Potency [7] | Potency [9] | Potency [8]

CCCC(=O)Nc1ccc(O)c(C(C)=O)c1
inactive: Potency [1] | Potency [2] | Potency [3] | Potency [5] | Potency [6] | Potency [10] | Potency [7] | Potency [9] | Potency [8]

CCCCc1ncc(/C=C(\Cc2cccs2)C(=O)O)n1Cc1ccc(C(=O)O)cc1
inactive: Potency [1] | Potency [2] | Potency [3] | max response [4] 2.83% | Potency [6] | Potency [10] | Potency [7] | Potency [9] | Potency [8]

O=C1OC(CN2CCOCC2)CN1/N=C/c1ccc([N+](=O)[O-])o1 (configuration not stated)
inactive: Potency [1] | Potency [2] | Potency [3] | Potency [5] | Potency [6] | Potency [10] | Potency [7] | Potency [9] | Potency [8]

CCOCC(O)COc1ccc(NC(=O)CC[S+](C)C)cc1 (configuration not stated)
inactive: Potency [1] | Potency [2] | Potency [3] | Potency [5] | Potency [6] | Potency [10] | Potency [7] | Potency [9] | Potency [8]

CN(C)CCN(Cc1ccccc1)c1ccccn1
inactive: Potency [1] | Potency [2] | Potency [3] | max response [4] -27.7% | Potency [6] | Potency [9] | Potency [8]

C/C(=C(\CCOP(=O)(O)O)SC(=O)c1ccccc1)N(C=O)Cc1cnc(C)nc1N
inactive: cytotoxicity increase [1] -7.37% [at 6.97 µM] | activity change, negative = cytotoxicity [2] 2.81% [at 6.97 µM] | viability change, negative = cytotoxic [3] 2.94% [at 6.97 µM] | max response [4] 6.16% | cytotoxicity increase [6] 0.668% [at 6.97 µM] | activity change, negative = cytotoxic [10] 2.64% [at 6.97 µM] | cytotoxicity [7] -0.377% [at 6.97 µM] | cytotoxicity increase [9] -0.293% [at 6.97 µM] | activity change, negative = cytotoxicity [8] 2.7% [at 6.97 µM]

CCC(C)O (configuration not stated)
inactive: Potency [1] | Potency [2] | Potency [3] | Potency [5] | Potency [6] | Potency [10] | Potency [7] | Potency [9] | Potency [8]

CCN(CC)c1ccc(C(=C2C=CC(=[N+](CC)CC)C=C2)c2cc(S(=O)(=O)O)ccc2S(=O)(=O)[O-])cc1
inactive: Potency [1] | Potency [2] | Potency [3] | max response [4] 0.738% | Potency [6] | Potency [10] | Potency [7] | Potency [9] | Potency [8]

C=C1[C@H]2CC[C@@H]3[C@H]2C(C)(C)CCC[C@]13C
inactive: Potency [1] | Potency [2] | Potency [3] | max response [4] -2.59% | Potency [6] | Potency [10] | Potency [7] | Potency [9] | Potency [8]
